Source: PubChem BioAssay AID1159580 (chemical genetic matrix, 2015)
Hit rate of the full screen: of about 5,500 compounds, about 2,000 (36%) were called active. Not shown: some 18% with an inconclusive outcome. No stated cut-off is given here; in the data, active means normalized growth mostly below about 0.91 (no sharp cut-off); inconclusive means no clear call, values can overlap the other calls; inactive means mostly above about 0.92. The list shows a part of the results.

Assay: chemical genetic growth profiling, strain panel (AID 1159580);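 further: tested at 20 µM; growth read once vehicle control cultures reached saturation at 30 °C; 1 = growth at the plate median or of vehicle wells; lower values mean less growth of the strain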
Settings: S. cerevisiae deletion strains, growth OD

Measured: normalized growth

CCOC(=O)c1oc2c(OC)c(O)cc(O)c2c(=O)c1-c1cc(OC)c(OC)c(OC)c1
inactive: locus YAL021C, strain ccr4, active compounds read low 0.985 | locus YAL026C, strain drs2, active compounds read low 0.974 | locus YAL030W, strain snc1, active compounds read low 0.968 | locus YBL061C, strain skt5, active compounds read low 0.976 | locus YBR009C, strain hhf1, active compounds read low 0.972 | locus YBR023C, strain chs3, active compounds read low 0.972 | locus YBR171W, strain sec66, active compounds read low 0.956 | locus YBR231C, strain swc5, active compounds read low 0.974 | locus YBR279W, strain paf1, active compounds read low 0.987 | locus YCL011C, strain gbp2, active compounds read low 0.976 | locus YCL016C, strain dcc1, active compounds read low 0.977 | locus YCL061C, strain MRC1, active compounds read low 0.966 | locus YCL069W, strain vba3, active compounds read low 0.989 | locus YCR088W, strain abp1, active compounds read low 0.972 | locus YDL005C, strain med2, active compounds read low 0.993 | locus YDL040C, strain nat1, active compounds read low 0.983 | locus YDR001C, strain nth1, active compounds read low 0.982 | locus YDR069C, strain doa4, active compounds read low 0.991 | locus YDR159W, strain sac3, active compounds read low 0.973 | locus YDR195W, strain ref2 1.05 | locus YDR297W, strain sur2, active compounds read low 0.979 | locus YDR334W, strain swr1, active compounds read low 0.98 | locus YDR335W, strain msn5, active compounds read low 0.971 | locus YDR392W, strain spt3, active compounds read low 0.878 | locus YEL003W, strain gim4, active compounds read low 0.978 | locus YEL037C, strain rad23, active compounds read low 0.98 | locus YEL061C, strain CIN8 (second series), active compounds read low 0.978 | locus YER015W, strain faa2, active compounds read low 0.986 | locus YER016W, strain bim1, active compounds read low 0.969 | locus YER111C, strain swi4, active compounds read low 0.989 | locus YER155C, strain BEM2 (second series), active compounds read low 0.947 | locus YFR010W, strain ubp6, active compounds read low 0.986 | locus YGL167C, strain pmr1, active compounds read low 0.957 | locus YGL173C, strain kem1, active compounds read low 0.965 | locus YGL227W, strain vid30, active compounds read low 0.959 | locus YGL240W, strain doc1, active compounds read low 0.948 | locus YGL253W, strain hxk2, active compounds read low 0.974 | locus YHR013C, strain ard1, active compounds read low 1.01 | locus YHR027C, strain rpn1, active compounds read low 0.985 | locus YHR142W, strain chs7, active compounds read low 0.955 | locus YJL092W, strain hpr5, active compounds read low 0.973 | locus YJL095W, strain BCK1 (second series), active compounds read low 0.975 | locus YJL115W, strain asf1, active compounds read low 0.986 | locus YJL129C, strain trk1, active compounds read low 0.977 | locus YJL154C, strain vps35, active compounds read low 0.984 | locus YJL164C, strain tpk1, active compounds read low 0.964 | locus YJL166W, strain qcr8, active compounds read low 0.975 | locus YJL187C, strain SWE1, active compounds read low 0.985 | locus YKL160W, strain elf1, active compounds read low 0.966 | locus YKR026C, strain gcn3, active compounds read low 0.97 | locus YKR091W, strain srl3, active compounds read low 0.973 | locus YLL001W, strain dnm1, active compounds read low 0.98 | locus YLL026W, active compounds read low 0.968 | locus YLL041C, strain sdh2, active compounds read low 0.974 | locus YLR027C, strain aat2, active compounds read low 0.972 | locus YLR221C, strain rsa3, active compounds read low 0.972 | locus YLR258W, strain gsy2, active compounds read low 0.969 | locus YLR320W, strain mms22, active compounds read low 0.901 | locus YLR342W, strain FKS1, active compounds read low 0.971 | locus YLR357W, strain rsc2, active compounds read low 1 | locus YLR370C, strain arc18, active compounds read low 0.972 | locus YLR384C, strain iki3, active compounds read low 0.982 | locus YML120C, strain ndi1, active compounds read low 0.973 | locus YMR058W, strain fet3, active compounds read low 0.976 | locus YMR125W, strain sto1, active compounds read low 0.985 | locus YMR129W, active compounds read low 0.978 | locus YMR205C, strain PFK2, active compounds read low 0.933 | locus YMR231W, strain pep5, active compounds read low 0.997 | locus YNL071W, strain lat1, active compounds read low 0.959 | locus YNL209W, strain ssb2, active compounds read low 0.98 | locus YNL248C, strain rpa49, active compounds read low 0.958 | locus YNL322C, strain KRE1 (second series), active compounds read low 0.971 | locus YNR049C, strain mso1, active compounds read low 0.974 | locus YOR001W, strain rrp6, active compounds read low 0.969 | locus YOR070C, strain gyp1, active compounds read low 0.973 | locus YOR080W, strain dia2, active compounds read low 0.985 | locus YOR083W, strain WHI5, active compounds read low 0.965 | locus YOR106W, strain vam3, active compounds read low 0.975 | locus YOR265W, strain rbl2, active compounds read low 0.974 | locus YOR270C, strain vph1, active compounds read low 0.915 | locus YOR290C, strain snf2, active compounds read low 0.959 | locus YPL051W, strain arl3, active compounds read low 0.963 | locus YPL078C, strain atp4, active compounds read low 0.973 | locus YPL106C, strain sse1, active compounds read low 0.997 | locus YPL240C, strain hsp82, active compounds read low 0.964
active: locus YDR137W, strain rgp1, active compounds read low 0.799 | locus YLR262C, strain YPT6 (second series), active compounds read low 0.82
